# Screens from PubChem BioAssay.
# Only some compounds are listed: those with a hit (about 0.54% of all), similar ones and a draw of the others.
# ERG Ets-DNA blk = qHTS for Small Molecule Inhibitors of the ERG Ets/DNA interaction; Transcriptional regulator ERG (Homo sapiens), P11308; 370,000 tested, 0.028% active; Potency, µM (titrated, usually from 76.9 µM), for the others: at the top dose FP activity, negative = inhibition, usual class: inhibitors; fluorescence polarization, His-ERG Ets domain / labelled DNA; AID 624246, 2012; active = well fitted inhibition curve with a large enough effect in the polarisation, with a control signal flat; inconclusive = small, poorly fitted or top-dose-only effect, or effect the other way, or a change in a side signal; inactive = no such curve, though single readings can be large or run the other way; the % refers to the polarisation;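 also: polarization taken with two DNA probes labelled with fluorescein and Texas red; % of control where 0% means no effect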
# Target sequence (P11308 whole entry, looked up, the tested form may be a part): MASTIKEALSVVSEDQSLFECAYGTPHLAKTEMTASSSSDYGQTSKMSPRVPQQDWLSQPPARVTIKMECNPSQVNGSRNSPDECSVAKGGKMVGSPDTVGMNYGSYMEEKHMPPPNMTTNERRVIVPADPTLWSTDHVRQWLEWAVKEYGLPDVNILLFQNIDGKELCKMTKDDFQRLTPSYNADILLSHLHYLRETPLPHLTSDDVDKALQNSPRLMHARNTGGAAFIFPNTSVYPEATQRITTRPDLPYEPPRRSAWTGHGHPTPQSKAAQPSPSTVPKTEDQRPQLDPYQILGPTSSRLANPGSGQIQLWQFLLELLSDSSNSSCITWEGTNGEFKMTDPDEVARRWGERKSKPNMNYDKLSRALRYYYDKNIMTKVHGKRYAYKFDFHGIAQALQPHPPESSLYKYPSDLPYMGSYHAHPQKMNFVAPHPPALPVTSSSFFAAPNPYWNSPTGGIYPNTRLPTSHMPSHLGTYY
#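 His-tagged ERG Ets domain (1 uM in the protein solution; 300mM KCl, 50mM Tris-HCl, 1mM EDTA, 1mM DTT, pH 7.5) received compound, then a probe mix of 5 nM fluorescein-DNA and 100nM Texas-615-DNA. Fluorescence polarization was read for both dyes.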
# EPAC2 antag = qHTS for Antagonist of cAMP-regulated guanine nucleotide exchange factor 2 (EPAC2): primary screen. 360,000 tested, 0.18% active. Potency, µM (series often up to 114 µM), without a hit: at the top dose activity, negative = inhibition, usual class: inhibitors. EPAC2 GEF exchange of Rap1B-BODIPY-GDP, fluorescence. Rap guanine nucleotide exchange factor 4 (Homo sapiens), Q8WZA2; also: % is scaled to controls: 0 for no effect and ±100 for the full control effect; nearly all actives have a fitted effect of over 45% in size
# EPAC2 agonist = qHTS for Agonist of cAMP-regulated guanine nucleotide exchange factor 4 (EPAC2): primary screen. Rap guanine nucleotide exchange factor 4 (Homo sapiens), Q8WZA2. EPAC2 activation, biochemical qHTS; response scale: 100% = 6.5 mM cAMP response. Potency, µM (highest dose often 154 µM), without a hit: at the highest dose activation, most hits filed as activators. 360,000 tested, 0.079% active. AID 720711, 2013; also: nearly all actives have a fitted effect of over 50% in size
#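 Compounds were added across a concentration range to EPAC2 (100 nM), RAP1B-BODIPY-GDP (250 nM) and GDP (50 uM). After 5 min at room temperature, fluorescence was recorded at 5-min intervals for 30 min.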
# TDP1 block = qHTS Assay for Inhibitors of Tyrosyl-DNA Phosphodiesterase (TDP1); AID 485290, 2010; Potency, µM (series often up to 130 µM), for the others: at the highest dose activity change, negative = inhibition, hits mostly inhibitors; Tyrosyl-DNA phosphodiesterase 1 (Homo sapiens), Q9NUW8; 350,000 tested, 0.28% active; recombinant TDP1, AlphaScreen DNA substrate cleavage; also: % is scaled to controls: 0 for no effect and ±100 for the full control effect; nearly all actives have a fitted effect of over 40% in size
#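 E. coli-derived human Tdp1, 1 nM final. Cpd preinc 15 min RT; substrate 15 nM final, 5 min RT; AS bead mix 10 ug/ml final, 10 min RT. Signal loss = tyrosine-FITC cleavage. No-enzyme wells = max signal.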
# EPAC1 antagonist = qHTS for Antagonist of cAMP-regulated guanine nucleotide exchange factor 3 (EPAC1): primary screen | EPAC1 GEF assay, Rap1b-BODIPY-GDP exchange fluorescence | AID 720709, 2013 | Potency, µM (top dose mostly 115 µM), for the others: at the top dose activity change, negative = inhibition, usual class: inhibitors | Rap guanine nucleotide exchange factor 3 (Homo sapiens), O95398 | 360,000 tested, 0.14% active;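 also: plate controls were vehicle for no effect and positive control for full effect; nearly all actives have a fitted effect of over 50% in size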
# EPAC1 ag = qHTS for Agonist of cAMP-regulated guanine nucleotide exchange factor 3 (EPAC1): primary screen; EPAC1 agonist qHTS, biochemical assay; response scale: 100% = response to 6.5 mM cAMP; Potency, µM (top dose mostly 154 µM), inactives show at the highest dose activation, usual class: activators; 360,000 tested, 0.073% active; AID 720707, 2013; also: nearly all actives have a fitted effect of over 60% in size
#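 Fluorescent GDP-exchange assay: 100 nM EPAC1 with 250 nM Rap1B preloaded with BODIPY-GDP and 50 uM GDP; compounds tested as concentration series, 5 min at room temperature, then read every 5 min for 30 min (ex 480/em 540 nm); normalized to 6.5 mM cAMP.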
# An asterisk follows results filed as active; i = inactive; ? = inconclusive; . = no result given. Unless noted, calls follow the shape of the dose curve; as a rule, active = well fitted curve in the direction sought with a large enough effect; inconclusive = small, poorly fitted or top-dose-only effect, or another doubt; inactive = no such curve, though single readings can be large; an effect the other way counts as inactive or inconclusive. Potency is read from the fitted curve at half-maximal effect.
SMILES,ERG Ets-DNA blk,EPAC2 antag,EPAC2 agonist,TDP1 block,EPAC1 antagonist,EPAC1 ag
N#Cc1c(N)sc(=S)c2c1CCCCC2,?,14.6%,9.6%,10µM*,-21.2%,1.1%
CC(=O)Nc1ccc(Nc2nc(-c3cc4ccccc4oc3=O)cs2)cc1,8.3%,-1.0%,3.9%,5.3%,-25.4%,-2.6%
C=CCc1cccc2cc(C(=O)Nc3ccc(F)cc3)c(=O)oc12,-2.6%,-7.7%,-15.8%,3.2%,-1.0%,1.7%
O=C(N/N=C/c1ccc(O)cc1)c1cccc(C(F)(F)F)c1,7.7%,-10.8%,-12.7%,1.1%,-4.3%,0.1%
CN(C)c1ccc(C=c2c3ccccc3n3c2c2ccccc2[n+]3C)cc1,.,44.7µM*,?,.,50.1µM*,15.1%
O=C(CCN1C(=O)/C(=C/c2cccs2)SC1=S)Nc1ccc(O)cc1,11.2%,6.3%,4.7%,9.3%,9.9%,2.5%
COc1ccc(NC(C)=O)cc1S(=O)(=O)Nc1ccc(OCc2ccccc2)cc1,-13.4%,-14.1%,12.4%,.,-13.7%,14.2%
COc1ccc(OCc2cc(C3Nc4ccccc4C(=O)N3Cc3ccccc3)ccc2OC)cc1 (configuration not stated),.,.,.,0.7%,.,.
O=C(O)c1cccc(-c2ccc(/C=N/n3cnc4sc5c(c4c3=O)CCCC5)o2)c1,.,.,.,17.8µM*,.,.
O=C(O)c1cc(O)c2c(c1)[C@@H]([C@H]1c3cc(C(=O)O)cc(O)c3C(=O)c3c(O[C@@H]4O[C@H](CO)[C@@H](O)[C@H](O)[C@H]4O)cccc31)c1cccc(O[C@@H]3O[C@H](CO)[C@@H](O)[C@H](O)[C@H]3O)c1C2=O,-12.0%,?,-4.0%,.,35.5µM*,-6.9%
Cc1ccccc1NC(=O)c1cccc(S(=O)(=O)Nc2cccc(C(=O)O)c2)c1,1.5%,0.6%,1.0%,.,-7.3%,8.1%
Oc1c(Br)cc(/C=N/n2c(-c3ccccc3)n[nH]c2=S)cc1Br,6.0%,-2.2%,0.9%,25.1µM*,-14.3%,-0.9%
CN(C)c1ccc(/C=C(/C(=O)c2ccc(Cl)cc2Cl)n2cncn2)cc1,.,-24.2%,44.7µM*,0.0%,-13.3%,100µM*
COc1ccc(C2Nc3ccccc3C(=O)N2c2ccccc2F)cc1COc1ccc(NC(C)=O)cc1 (configuration not stated),.,.,.,0.5%,.,.
Cc1c(Cl)cccc1NS(=O)(=O)c1cc2c(cc1Cl)CCC(=O)N2,.,.,.,0.7%,.,.
Cc1cc(O)c(C=O)c2c1C(=O)Oc1c(COC(=O)/C=C/C(=O)O)c(O)c(C(=O)O)c(C)c1O2,.,.,.,39.8µM*,.,.
CCn1c(SC(C)C(=O)O)nc2sc3c(c2c1=O)CCC3 (configuration not stated),4.2%,-2.8%,-7.9%,11.2µM*,-12.7%,12.0%
CN(CC(=O)Nc1ccc(Cl)c(C(F)(F)F)c1)C(=O)C1CC(=O)N(c2ccc3c(c2)OCCO3)C1 (configuration not stated),.,4.2%,7.2%,.,-15.4%,1.6%
COc1ccc(CN(CCC(c2ccccc2)c2ccco2)C(=O)c2ccco2)cc1 (configuration not stated),-2.0%,?,5.0%,4.1%,?,3.6%
CCN(CC)c1ccc2cc(C(=O)c3cccs3)c(=O)oc2c1,.,i,79.4µM*,.,321.6%,56.2µM*
Nc1nc(N)nc(-c2cc([N+](=O)[O-])ccc2O)n1,-3.8%,7.1%,3.0%,56.2µM*,-6.8%,-1.5%
CCCC1C2CN(C(C)C)CC=C2C(C#N)=C(N)C1(C#N)C#N (configuration not stated),-8.0%,35.5µM*,56.2µM*,4.2%,?,63.1µM*
c1ccc(P(c2ccccc2)c2cnc3ccccn23)cc1,.,.,.,3.9%,.,.
Nc1cc2nc[nH]c2cc1N,-14.3%,0.7%,3.6%,79.4µM*,1.5%,-1.8%
